PubChem BioAssay (EPA / NIEHS)
Calls of active or inactive are those of the source. The calls were made as follows: active = hit-call score of the fitted dose curve at least 0.9, where 1 is the maximum; inactive = score below 0.9.

experiment: ATG_MRE_CIS: Attagene CIS-FACTORIAL HepG2 Assay for human Metal Responsive Element (MRE) (AID 2282954); conditions: HepG2 MRE cis-reporter transcription, Attagene multiplex; actives raise or lower the signal
Procedure: ATG_CIS is a cell-based, multiplexed-readout assay that uses HepG2, a human liver cell line, with measurements taken at 24 hours after chemical dosing in a 24-well plate.ATG_MRE_CIS is one of 52 assay component(s) measured or calculated from the ATG_CIS assay. It is designed to make measurements of mRNA induction, a form of inducible reporter, as detected with fluorescence intensity signals by Reverse transcription polymerase chain reaction (RT-PCR) and Capillary electrophoresis technology.Data from the assay component ATG_MRE_CIS was analyzed into 1 assay endpoint. This assay endpoint, ATG_MRE_CIS, was analyzed with bidirectional fitting relative to DMSO as the negative control and baseline of activity. Using a type of inducible reporter, measures of mRNA for gain or loss-of-signal activity can be used to understand the reporter gene at the transcription factor-level as they relate to the gene MTF1. Furthermore, this assay endpoint can be referred to as a primary readout, because this assay has produced multiple assay endpoints where this one serves a reporter gene function. To generalize the intended target to other relatable targets, this assay endpoint is annotated to the dna binding intended target family, where the subfamily is zinc finger.
Human liver HepG2 cells are transiently transfected with multiple reporter transcription units (MRTUs) in 6-well plates using FuGene 6 reagent (Roche; 3 ml FuGene/1 mg DNA). The MRTU constructs are regulated by a cis-regulating element (promoter). […] A major difference between the CIS and TRANS system is that in CIS activities of endogenous TFs are measured, whereas the TRANS assay evaluates changes in activities of exogenous, chimeric NR-Gal4 proteins. […] At the end of 24 hour incubation, total RNA was isolated using TriZol reagent (Invitrogen). The isolated RNA is then reverse-transcribed using oligo(dT) primer and Mo-MLV reverse transcriptase (Invitrogen) with DNAse I (Ambion) treatment for 30 min. The one-tenth of the produced cDNA was amplified by PCR using Taq DNA polymerase (Invitrogen) and two reporter sequence-specific primers. The PCR products were fluorescently labeled by primer extension with 6-arboxyfluorescein (6-FAM) 5'-labeled reporter sequence-specific primer (2 min at 95 C, 20 s at 68 C and 10 min at 72 C) and these products were digested with 5U of HpaI (New England Biolabs) for 2h at 37 C. The fragments were purified using Qiaquick PCR columns (Qiagen), analyzed on an ABI 3130xL genetic analyzer (Applied Biosystems) with peak positions identified by using a set of X-rhodamine (ROX)-labeled MapMarker1000 molecular weight standards (BioVentures). The raw capillary electrophoresis data was processed using Attagraph software (Attagene).

| Compound | outcome | AC50 |
| --- | --- | --- |
| C=CCCCCCCCCOC(C)=O | inactive | – |
| CCCC1CCCC(=O)O1 (stereo not given) | inactive | – |
| C=Cc1ccc(OC(C)=O)cc1 | inactive | – |
| CCC(C)c1ccccc1 (stereo not given) | inactive | – |
| CC1=NN(c2ccc(S(=O)(=O)O)cc2)C(=O)C1N=Nc1ccccc1 (stereo not given) | inactive | – |
| CC(C)C(=O)OCCOc1ccccc1 | inactive | – |
| O=C(O[C@@H]1Cc2c(O)cc(O)cc2O[C@@H]1c1cc(O)c(O)c(O)c1)c1cc(O)c(O)c(O)c1 | inactive | – |
| CCCCCCO | inactive | – |
| COC(=O)C=Cc1ccccc1 | inactive | – |
| CC1=CC=C(C(C)C)CC1 | inactive | – |
| CC(=O)C(C)C | inactive | – |
| O=C(Oc1ccccc1)c1ccccc1C(=O)Oc1ccccc1 | inactive | – |
| O=C(O)C1CCC(C(=O)O)CC1 (stereo not given) | inactive | – |
| O=C1CCCCCCCCCCC1 | inactive | – |
| C=C(C)C(=O)OCCCCCCCCCCCC | inactive | – |
| Cc1c(C(=O)c2c[nH]n(C)c2=O)ccc(S(C)(=O)=O)c1C1=NOCC1 | inactive | – |
| C=CC(=O)OCCCCCCOC(=O)C=C | – | 52.4 µM (active) |
| C=CC(=O)OCCCCCCCC(C)C | inactive | – |
| CC(C)(O)Cc1ccccc1 | inactive | – |
| CC(C)(CO)COC(=O)C(C)(C)CO | inactive | – |

| Compound | outcome | AC50 |
| --- | --- | --- |
| CC1(C)[C@@H]2CC[C@@]1(C)C(=O)C2 | inactive | – |
| O=C(O)c1cc(O)c2ccccc2c1O | inactive | – |
| CC(c1cc(C(C)(C)C)cc(C(C)(C)C)c1O)c1cc(C(C)(C)C)cc(C(C)(C)C)c1O | inactive | – |
| CCCCCCCCCCCC(C)=O | – | 179 µM (active) |
| CCCCNS(=O)(=O)c1ccc(C)cc1 | inactive | – |
| CC(C)=CCl | inactive | – |
| CCOC(=O)C1=NOC(c2ccccc2)(c2ccccc2)C1 | inactive | – |
| CC(C)CC(=O)OCc1ccccc1 | inactive | – |
| CC(C)c1ccc2ncccc2c1 | inactive | – |
| C=Cc1cccc(C)c1 | inactive | – |
| CN(C)c1ccc2nc3ccc(=[N+](C)C)cc-3sc2c1 | inactive | – |
| CC(=O)OCCc1ccccc1 | inactive | – |
| CCC1COC(=O)O1 (stereo not given) | inactive | – |
| OCCCc1ccccc1 | inactive | – |
| CCC1(C)C(=O)N(Cl)C(=O)N1Cl (stereo not given) | – | 61.4 µM (active) |
| CCN1CCCC1=O | inactive | – |
| CCCCCCCCCCCCC | inactive | – |
| CCCCCCCCCCCC(=O)OCC | inactive | – |
| CN(C)Cc1cc(CN(C)C)c(O)c(CN(C)C)c1 | inactive | – |
| C=C(C)C(=O)OCCOC(=O)C(=C)C | inactive | – |
